In PubChem BioAssay AID1347075 (National Center for Advancing Translational Sciences (NCATS), 2019):
Among all 400,000 compounds or so, about 5,500 (1.4%) were called active. Another 9% or so got no clear call; they are omitted. Calls come from the whole dose curve; as a rule, active = well fitted cell-killing curve with a large enough effect; inconclusive = small, poorly fitted or top-dose-only effect, or effect the other way; inactive = flat fitted curve, though single readings scatter. The entries come from a sample that favours actives as a whole. A call without a number means that no potency is given here.

assay: qHTS assay for MDR1-selective chemotherapeutics: Primary screen using the parental adenocarcinoma cell KB-3-1; conditions: KB-3-1 viability, CellTiter-Glo ATP luminescence, 72 h; series mostly up to 46.1 µM; note: nearly all actives have a fitted effect of over 60% in size
Description: A prime difficulty in effectively treating cancer is the development of cellular resistance to multiple structurally unrelated anticancer drugs, a phenomenon known as multidrug resistance (MDR). […] Numerous strategies to overcome P-gp-mediated MDR have been explored, including the design of drugs that evade recognition and efflux, and development of inhibitors to block efflux and restore drug accumulation. […] An alternative approach is to exploit resistance by identifying drugs that target MDR cells over the non-resistant parental cells from which they were selected. […] The development of MDR1-selective agents represents a new strategy for resolving multidrug resistance, as it remains a long-standing clinical challenge for cancer chemotherapy.
Our goal is to identify compounds that selectively kill P-gp-expressing MDR cells. We will identify MDR1-selective compounds by comparing toxicity of compounds in the screening library against parental, drug-naive (KB-3-1) adenocarcinoma cells as well as their drug-selected MDR sub-line (KB-V1). The differential toxicity of compounds against these two cell lines will be used to identify MDR1-selective compounds, whose cytotoxicity is potentiated, rather than diminished, by P-gp expression. This assay will be utilized to conduct a quantitative high-throughput screen (qHTS) in collaboration with the NIH Chemical Genomics Center to identify selective agents, and probe hits arising from the screen will be validated using secondary assays and characterized through a well-established follow-up research program. This screen was run against the entire NCGC library collection of about 400,000 compounds.
NIH Molecular Libraries Probe Production Network [MLPCN]
NIH Chemical Genomics Center [NCGC]
PI: Michael Gottesman PhD, National Cancer Institute, NIH
Briefly, 5 microL of media containing either KB-3-1 cells (columns 1-2, 4-48) are dispensed into Greiner white, treated solid-bottom 1536-well assay plates (media-only control is added to column 3). Compounds are then transferred via Kalypsys pin tool equipped with 1536-pin array (10 nL slotted pins, V&P Scientific, San Diego, CA). Following addition of compound, the plates are incubated at 37 degrees C for 72 hours. CellTiter-Glo (2.5 µL/well) is then added, and the plates are read in a ViewLux reader (Perkin-Elmer, clear luminescence filter, 1 second exposure, 1x binning) following a 10 minute incubation. All cells are dispensed in DMEM phenol-red free media containing 10% FBS.
Library plates were screened starting from the lowest and proceeding to the highest concentration. Vehicle-only plates, with DMSO being pin-transferred to columns 5-48, will be inserted uniformly at the beginning and the end of each library in order to monitor and record any shifts in the background, which can be affected by reagent dispensers or loss in enzyme activity over time. Screening data will be corrected, normalized, and concentration-effect relationships will be derived by using publicly-available NCGC, NCATS curve fitting algorithms (http://ncgc.nih.gov/pub/openhts).
Potency is the fitted concentration of half-maximal effect.

Structure (SMILES)	Potency
O=c1c2ccccc2[nH]c(=S)n1-c1cccc(Cl)c1	inactive
c1ccc(N2Cc3ccccc3-n3nncc3C2)nc1	inactive
COC(=O)CN(CCCl)P1(=O)OCCCN1CCCl (stereo not given)	inactive
CC(=O)NCC1=C(c2ccc3ccccc3c2)C[C@@H]2CC[C@H]1N2Cc1ccco1	inactive
COc1ccc(NC(=O)N2Cc3ccccc3-n3nncc3C2)cc1	inactive
CCC(C)(O)C(=O)OC1C(=O)OC2CC3C(C)=CC(=O)C(O)C3(C)C3C4(O)OCC23C1C(C)C4O (stereo not given)	0.291 µM (active)
Cc1ccc(OC(=O)N(C)C[C@@H]2OCc3cnnn3CCCC(=O)N([C@H](C)CO)C[C@@H]2C)cc1	inactive
C[C@]12CCC3C(CC[C@H]4C[C@@H](O)CC[C@]34C)C1CC[C@@H]2O (stereo not given in full)	inactive
COc1cc(Cn2c(N)c(C(=O)NCc3ccco3)c3nc4ccccc4nc32)cc(OC)c1OC	23.1 µM (active)
O=C(O)c1cc[c]([Sb](=[O])([OH])[OH])cc1[N+](=O)[O-]	inactive
ClCCN(CCCl)c1ccc(C=Nc2ccc(/C=C/c3ccnc4ccccc34)cc2)cc1	inactive
O=P(OC1=CCCCC1)(c1ccccc1)c1ccccc1	inactive
c1cc2c(c(NC3=NCCCS3)c1)CCCC2	inactive
O=C(NCC1=C(c2ccc3ccccc3c2)C[C@@H]2CC[C@H]1N2Cc1ccco1)c1cccs1	inactive
CCOC(=O)CNC(=O)N1Cc2cc(N3CCCCC3)ccc2-n2nncc2C1	inactive
CCCCCCCCCCCCn1ccc(=N)cc1	1.3 µM (active)
COC1C(O)C(C)OC(OC2CCC3(C=O)C(CCC4C3CCC3(C)C(C5=CC(=O)OC5)CCC43O)C2)C1O (stereo not given)	0.0058 µM (active)
O=C(NC1CCCCC1)N1Cc2cc(N3CCCCC3)ccc2-n2nncc2C1	inactive
COc1cccc(C(c2nnnn2-c2ccc3c(c2)OCCO3)N2CCC3(CC2)C(=O)NCN3c2ccccc2)c1OC (stereo not given)	inactive
O=C1NCN(c2ccccc2)C12CCN(C(c1cccs1)c1nnnn1C1CCCCC1)CC2 (stereo not given)	inactive

Structure (SMILES)	Potency
Cc1nnc(NC(=O)c2cccn(Cc3cccc(F)c3)c2=O)s1	inactive
O=C(O)/C=C/c1ccc2c(c1)OCO2	inactive
O=c1[nH]c2ccccc2n1C1CCN(C(c2ccnc3ccccc23)c2nnnn2Cc2ccccc2)CC1 (stereo not given)	inactive
CCC(=NCCCO)c1c(O)n(-c2ccc(OC)cc2)c(=O)[nH]c1=O	inactive
CCOC(=O)[C@]12Cc3ccccc3[C@H]1N(C1CCCCC1)C(=O)c1cc(OC)ccc12	4.61 µM (active)
COC(=O)C1=C(c2ccccc2)C[C@@H]2CC[C@H]1N2C(=O)NCc1ccco1	inactive
COc1cc(C(=O)N2Cc3ccc(Br)cc3-n3nncc3C2)cc(OC)c1OC	inactive
O=C1C2CCN(CC2)C1(CO)CO	inactive
CCOC(=O)c1c(N)n(Cc2ccccc2)c2nc3ccccc3nc12	inactive
CCOC(=O)[C@]12Cc3cc(OC)ccc3[C@H]1N(C(C)C)C(=O)c1ccccc12	6.51 µM (active)
C[C@]12CC[C@H](O)C[C@H]1CC[C@@H]1C2CC[C@]2(C)[C@@H](C3=CC(=O)OC3)[C@@H](O)C[C@]12O (stereo not given in full)	2.31 µM (active)
S=C(NCCc1ccccc1)N1Cc2cc(N3CCOCC3)ccc2-n2nncc2C1	inactive
CCCCCCN=C(CC)c1c(O)n(CCCC)c(=O)[nH]c1=O	18.4 µM (active)
CCCCn1c(O)c(C(CC)=NCc2ccco2)c(=O)[nH]c1=O	inactive
Cn1cc(/C=C/c2nc3ccccc3c(=O)n2-c2ccccc2)c2ccccc21	inactive
CCn1cc(CN2CCCC(C(=O)c3cccc(C(F)(F)F)c3)C2)cn1 (stereo not given)	inactive
C[C@]12CCC3C(CC[C@H]4C[C@@H](O)CC[C@]34C)C1C[C@@H](O)[C@H]2O (stereo not given in full)	inactive
CC(C)CN1Cc2cc(N3CCCCC3)ccc2-n2nncc2C1	inactive
Cc1ccc(NC(=O)N(Cc2ccc3c(c2)OCO3)C2CCN(Cc3ccccc3)CC2)cc1F	inactive
C[C@H]1CN([C@@H](C)CO)C(=O)CCCn2nncc2CO[C@H]1CN(C)C(=O)Oc1cccc2ccccc12	inactive
